Here are results for 93 compounds from PubChem BioAssay AID624483 (NMMLSC, 2012).

In all, about 360,000 compounds went through this assay and about 11,000 (3.1%) were called active. About 2% were inconclusive and are not listed. Cut-off read from the data, not from the text of the source: active = fluorescence intensity above about 16000; inconclusive = no clear call, values can overlap the other calls; inactive = below that. Many of the other results were omitted from the sample, so actives are more common in it than they were.

The assay in a line: counter-screen for toxin protease inhibitors: compound fluorescence, primary screen, artefact control for toxin protease inhibitor project, biochemical, multiplex microsphere, HTS (AID 624483). The note with it: compound autofluorescence counterscreen, microsphere flow cytometry; stronger effect = higher value.
Regarding `CC(C)NC(=O)CSc1nnc(COc2ccccc2Cl)o1`, the fluorescence intensity is 4480 (inactive).
As to `C[N+](C)(C)CCNC(=O)c1c[nH]c2ccccc12`, the fluorescence intensity is 5520 (inactive).
Then `CC(=O)Nc1ccc(NC(=O)CCCNC(=O)c2ccc(Cl)cc2)cc1`, with 5820 (inactive).
Then `Cc1ccc(-c2ccnc3nc(Sc4ncc(C(F)(F)F)cc4Cl)nn23)cc1`, with 23100 (active); and `Cc1ccccc1-c1nc(NC(C)C)nc2cc(-c3ccccc3)sc12`, with 2960 (inactive).
Then `CCN(CC)c1ccc(C(=O)OCC(=O)c2ccco2)cc1`, with 4360 (inactive).
With `OC(c1ccccc1)c1nc(-c2cnc3ccccc3c2)cs1` (stereo not drawn), the fluorescence intensity was 3830 (inactive).
On to `COc1cccc2cc(C(=O)N3CCN(C(=O)c4ccccc4)CC3)c(=O)oc12`, for which the fluorescence intensity is 2640 (inactive).
Regarding `C=CCn1c(SCC(=O)NCC2CCCO2)nc2sc(C)c(C)c2c1=O` (stereo not drawn), the fluorescence intensity was 5940 (inactive).
Then `CC1(C)CC(=O)C=C(NCc2ccncc2)C1`, with 16700 (active); and `O=C(CCc1ccc(S(=O)(=O)N2CCOCC2)cc1)NN=C1CCCCCCC1`, with 2120 (inactive).
Then `N#C/C=C\Oc1ccc(Cl)cc1N`, with 23100 (active); and `CC1(Oc2ccc(Cl)cc2)CCN(Cc2csc3ccccc23)C1` (stereo not drawn), with 3910 (inactive).
Then `Cn1c2c(c(=O)n(C)c1=O)C(c1cccc(F)c1)C(C#N)=C(N)O2` (stereo not drawn), with 4470 (inactive); and `Cc1ccccc1C(=O)NNC(=O)CN1C(=O)c2ccccc2C1=O`, with 2780 (inactive); and `Cc1ccc(NC(=O)c2ccco2)cc1`, with 3370 (inactive).
`COC(=O)[C@]12CCCCC=C1N(Cc1ccco1)C(=O)[C@H](CC(=O)NCCCCc1ccccc1)C2`: the fluorescence intensity is 5100 (inactive).
With `CN(C)/C=C/C(=O)c1cnc2sccn2c1=O`, the fluorescence intensity was 4610 (inactive).
Then `CCCc1nc2oc3c(OCC)ncnc3c2c2c1COC(C)(C)C2`, with 19200 (active); and `Cc1ccc2c(c1)N(CC(=O)NCCc1ccc(Cl)cc1)C(=O)c1cccnc1O2`, with 5070 (inactive).
Then `C=CCN1C(=O)C2(C(C(=O)OCC)=C(N)Oc3c2c(=O)oc2ccccc32)c2ccccc21` (stereo not drawn), with 4120 (inactive); and `CCCc1ccc(C(O)c2ncc(-c3cccc(OC)c3)[nH]2)cc1` (stereo not drawn), with 3420 (inactive).
As for `CN(C)c1ccc(N/C=C/C(=O)C(F)(F)F)cc1`, the fluorescence intensity was 3470 (inactive).
Then `Cc1cc(NC(=O)c2cnn3cccnc23)n(-c2ccccc2)n1`, with 19500 (active); and `CCc1nc2c(OCC(=O)C(C)(C)C)cccn2c1N(C)C(=O)c1ccccc1F`, with 3600 (inactive).
Then `O=C(NCc1cccnc1)C12CC3CC(CC(C3)C1)C2`, with 3100 (inactive); and `CC1(C(=O)NCc2ccc3c(c2)OCO3)CCN1C(=O)Cc1cccs1` (stereo not drawn), with 3670 (inactive).
Turning to `O=C1CCCc2c1[nH]c1ccc(Br)cc21`, the fluorescence intensity was 10300 (inactive).
`Cc1scc(C(=O)NNC(=S)NCC(C)C)c1C`: the fluorescence intensity is 2420 (inactive).
Then `CC(C)CC(=O)Nc1nnc(S(=O)(=O)N(C)c2ccc(Cl)cc2)s1`, with 4020 (inactive); and `Cc1ccccc1OCc1nnc(SCC(=O)N2c3ccccc3Sc3ccc(Cl)cc32)o1`, with 20200 (active).
Then `COC(=O)c1ccc2nc(-c3ccccc3)c(Cc3ccc(OC)cc3C)n2c1`, with 7120 (inactive); and `O=C(CCNC(=O)c1ccc(Cl)cc1)NC1CCCc2ccccc21` (stereo not drawn), with 5920 (inactive).
For the compound `COc1ccc(C)cc1S(=O)(=O)NCCc1ccccc1`, the fluorescence intensity is 11800 (inactive).
Then `CCCNC(=O)C1(C)CCCN(Cc2c(C)nn(-c3ccccc3)c2C)C1` (stereo not drawn), with 3870 (inactive); and `COc1ccc(NC(=O)CN(Cc2ccccc2)S(C)(=O)=O)cc1OC`, with 2130 (inactive); and `O=C(N1CCOCC1)N1CCOCC1`, with 21400 (active).
In the case of `COCCNC(=S)Nc1cc(S(=O)(=O)N2CCOCC2)ccc1N1CCCCC1`, the fluorescence intensity is 3390 (inactive).
Then `O=C(/C(=N\O)n1cncn1)c1ccc(Br)cc1Br`, with 21600 (active).
Then `COc1ccc(N(Cc2cc3ccc(C)cc3[nH]c2=O)S(=O)(=O)c2ccccc2)cc1`, with 4310 (inactive); and `Cc1ccc(S(=O)(=O)NCCC(=O)NCc2ccc(Cl)cc2)cc1C`, with 4140 (inactive).
Then `COc1cccc(C(=O)Nc2cc3c(cc2Br)OCCCO3)c1`, with 7110 (inactive); and `CCCCCCSc1nsc(N)n1`, with 6410 (inactive); and `Cc1ccc(-n2c(=O)c(C#N)cc3c(=O)n4ccccc4nc32)cc1C`, with 24200 (active).
Turning to `CCCCC(C(=O)NC(C)(C)C)N(Cc1ccccc1)C(=O)c1snc(C(N)=O)c1N` (stereo not drawn), the fluorescence intensity was 3460 (inactive).
In the case of `NC(c1ccccc1)c1csc(NC(=O)Nc2cccc(C(F)(F)F)c2)n1` (stereo not drawn), the fluorescence intensity is 3690 (inactive).
Then `Cc1nc(-c2ccccc2)cn2c1nc1ccccc12`, with 2360 (inactive); and `CCOc1cc(-c2cc(-c3ccc(OC)cc3)nc(N)c2C#N)ccc1O`, with 24300 (active); and `CCN(C(=O)CSc1nc(N)cc(=O)[nH]1)C1CCS(=O)(=O)C1` (stereo not drawn), with 3860 (inactive).
Then `O=C(CSC1=Nc2ccccc2C2=NC(c3ccccc3)C(=O)N12)NCC1CCCO1` (stereo not drawn), with 2380 (inactive); and `CCCCNC(=O)c1nc(C2CCN(S(=O)(=O)c3ccc(F)c(F)c3)CC2)oc1-c1cccc(C(F)(F)F)c1`, with 5910 (inactive); and `COc1cc(F)ccc1-c1cc(C(=O)NCC2CCCCC2)[nH]n1`, with 3000 (inactive).
Then `O=C(NC1CCCC1)C(c1ccccn1)N(C(=O)c1csnn1)C1CCCC1` (stereo not drawn), with 3210 (inactive).
Regarding `COCCCn1c(=O)/c(=C/c2ccccc2OC(C)C)s/c1=C(\C#N)C(=O)Nc1ccc(C(=O)O)cc1`, the fluorescence intensity is 4090 (inactive).
Then `COc1ccc(CNC(=O)C2CC(c3ccc(C(F)(F)F)cc3)=NO2)cc1` (stereo not drawn), with 4040 (inactive); and `COc1ccccc1N1CCN(Cc2cc(OC)c3c(c2)OCO3)CC1`, with 3350 (inactive); and `Nc1nnc(SCC(=O)Nc2ccc3nc(SCC(=O)Nc4ccccc4)sc3c2)s1`, with 2450 (inactive).
In the case of `Cc1ccc(S(=O)(=O)N(C)c2ccc(C(=O)NCC3(N(C)C)CCCCC3)cc2)cc1`, the fluorescence intensity is 5740 (inactive).
Then `Cc1ccc(CNC(=O)CCNS(=O)(=O)c2ccc(Br)s2)cc1`, with 3440 (inactive); and `CCOC(=O)c1cnc(SCC(=O)Nc2cccc(OC)c2)nc1N`, with 24000 (active); and `O=C(NCCc1ccccn1)c1cccnc1Oc1ccc(Cl)cc1`, with 5560 (inactive).
As to `Cc1ccc(NC(=O)CSc2nc(CSc3ccc(C)cc3)cc(=O)[nH]2)cc1`, the fluorescence intensity was 4220 (inactive).
`CCCC/C=C/c1cccc2nncn12`: the fluorescence intensity is 3130 (inactive).
Take `CCCS(=O)(=O)NC(=O)C1(C)CCCN(C(=O)c2cc(C)on2)C1` (stereo not drawn): the fluorescence intensity was 3970 (inactive).
Then `Cc1cc(N2C(=O)c3ccc(C(=O)NCc4ccccc4)cc3C2=O)no1`, with 17400 (active).
As to `COc1cccc2cc(C(=O)NCc3ccc(C)cc3)c(=N)oc12`, the fluorescence intensity was 4920 (inactive).
Then `CCOC(=O)C1CCCCN1Cc1ccc(OC)c(OC)c1OC` (stereo not drawn), with 21900 (active); and `O=C(NCc1ccccc1Cl)C1CCN(S(=O)(=O)N2CCOCC2)CC1`, with 5690 (inactive).
Consider `Cc1nc2nc(C)c(CCC(=O)N3CCN(c4ccccc4)CC3)c(C)n2n1`, for which the fluorescence intensity is 8430 (inactive).
Then `CCS(=O)(=O)Nc1cc(C(=O)OC)ccc1C(=O)OC`, with 20300 (active).
Then `CC1(C(=O)Nc2cccc3c2CCCC3)CCN1C(=O)CCc1ccc(Cl)cc1Cl` (stereo not drawn), with 3570 (inactive); and `O=C(NCc1ccccc1)C1C(=O)N(Cc2ccccc2)C(=O)C1C1(O)CCCC1` (stereo not drawn), with 8420 (inactive).
On to `Cc1ccc(CCN2CC(C(=O)NCCc3ccccc3)CC2=O)cc1` (stereo not drawn), for which the fluorescence intensity was 5840 (inactive).
Consider `CCN(CC)CCCNC(=O)c1cc(-c2cccc(Cl)c2)on1`, for which the fluorescence intensity is 22000 (active).
Consider `COc1ccc(NS(=O)(=O)c2cccc(C(=O)NCCc3ccc(S(N)(=O)=O)cc3)c2)cc1`, for which the fluorescence intensity is 8740 (inactive).
Then `C=CCn1c(SCCOc2ccc(OC)cc2)nnc1C(NC(=O)c1ccc(OC)cc1)C(C)C` (stereo not drawn), with 24400 (active).
Then `C=CCc1cccc2cc(C(=O)OCC)c(=O)oc12`, with 2480 (inactive); and `O=C(CSc1ncccn1)NC(=O)NCc1ccccc1`, with 10500 (inactive).
Then `CCn1c(C)nc2cc(C(=O)NNS(=O)(=O)c3ccc(C)cc3C)ccc21`, with 22500 (active).
`CN(C)c1cccc(NC(=O)c2ccc(-c3ccc(F)c(F)c3)c3ccoc23)c1`: the fluorescence intensity is 3910 (inactive).
Then `CC(C)c1cccc(C(C)C)c1Nc1cn[nH]c1`, with 6170 (inactive); and `CN(C)/C=C(\C#N)C(=O)c1cccnc1Oc1ccc(F)cc1F`, with 24800 (active); and `Cc1ccc(S(=O)(=O)N2CCC(=O)N([C@H](COCc3ccccc3)C(C)C)CC2)cc1`, with 5310 (inactive).
Then `CCCCNC(=O)OC1CC2CC1[C@H]1CCCCN1C2=O` (stereo partly drawn), with 5740 (inactive); and `CCCc1c(-c2ccccc2F)ncn1Cc1ccccc1OC`, with 6360 (inactive).
Then `CCOC(=O)N1CCN(C(=O)c2cn(C)c3ccc(S(=O)(=O)N4CCCC4)cc3c2=O)CC1`, with 19900 (active).
Turning to `CCOC(=O)[C@]12CCC=C1N(Cc1ccco1)C(=O)[C@H](CC(=O)NCc1cccc(C(F)(F)F)c1)C2`, the fluorescence intensity is 4290 (inactive).
Turning to `CC1CCN(Cc2nc3c(c(=O)n(C)c(=O)n3C)n2CCc2ccccc2)CC1`, the fluorescence intensity was 3630 (inactive).
For `CCn1c(SCC(=O)Nc2sc(C)c(C)c2C#N)nnc1C1CC1`, the fluorescence intensity was 4370 (inactive).
Turning to `O=C(COc1ccc(-c2ccccc2)cc1)NN=C1CCCC1`, the fluorescence intensity was 4340 (inactive).
Then `CCn1c(Cc2cccs2)nnc1SCC(=O)c1ccc(C)cc1`, with 23000 (active); and `CCCCn1nnnc1C(c1cc2ccccc2o1)N(C)Cc1ccc(Cl)c(Cl)c1` (stereo not drawn), with 5870 (inactive); and `Cc1ccc(C)c(NS(=O)(=O)c2cc(Br)cnc2N)c1`, with 2420 (inactive).
